# Bioassay records deposited in PubChem BioAssay by Sanford-Burnham Center for Chemical Genomics.
# SENP8 block-1 – human SENP8 protease inhibitors, primary screen, biochemical, fluorescence, Nedd8 protein substrate, uHTS | Sentrin-specific protease 8 (Homo sapiens), Q96LD8 | recombinant SENP8 | inhibition, % at 20 µM | 0.64% of 360,000 active | AID 602440, 2012; in the data active = inhibition mostly above about 40%, no sharp cut-off; inactive = mostly below about 27%
# Target sequence (Q96LD8 whole entry, looked up): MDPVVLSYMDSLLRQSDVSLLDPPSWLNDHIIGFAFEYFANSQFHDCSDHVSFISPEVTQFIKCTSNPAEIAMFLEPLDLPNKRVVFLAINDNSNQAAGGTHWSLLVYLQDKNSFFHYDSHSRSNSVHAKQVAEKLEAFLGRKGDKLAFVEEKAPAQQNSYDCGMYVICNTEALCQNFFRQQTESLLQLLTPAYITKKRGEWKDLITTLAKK
# SENP8 block-2 – SENP8 protease inhibitors, primary screen, biochemical, luminescence; Sentrin-specific protease 8 (Homo sapiens), Q96LD8; purified SENP8, Z-RLRGG-aminoluciferin cleavage; inhibition, % at 10 µM; 1.2% of 330,000 active; AID 2540, 2010; in the data active = inhibition above about 50%
# PPC-1+TRAIL kill – compounds killing PPC-1 cancer cells with TRAIL present, primary screen, TRAIL potentiator project, ATPLite luminescence, uHTS; AID 1443, 2008; cell killing (% activity), % at 4 µM or 5 µM; PPC-1 cells + TRAIL, ATPLite viability luminescence; 0.41% of 220,000 active;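 active = cell killing above 50% in the first pass at 4 µM, then a duplicate retest at 5 µM averaging 50% or more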;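 note: plate controls were cells with TRAIL plus DMSO for no effect and medium-only wells lacking cells for full effect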
# SENP7 inh – SENP7 protease inhibitors, primary screen, biochemical, luminescence, uHTS; recombinant SENP7, Z-RLRGG-aminoluciferin luminescence, 40 min; inhibition, % at 5 µM; 1.5% of 330,000 active;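 active = inhibition above about 50% at the single test dose, limit read from the data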;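 note: plate controls were DMSO with enzyme for no effect and no enzyme buffer wells for full effect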
# SENP6 inh – SENP6 protease inhibitors, primary screen, biochemical, luminescence, uHTS; inhibition, % at 10 µM; AID 2599, 2010; 1.8% of 330,000 active; Recombinant SENP6 catalytic domain, aminoluciferin luminescence; Sentrin-specific protease 6 (Homo sapiens), Q9GZR1;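 active = inhibition above about 50% at the single tested dose, limit read from the data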;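 note: plate controls were DMSO wells with enzyme for no effect and DMSO wells lacking enzyme for full effect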
# Target sequence (Q9GZR1 628-1112 limits assumed): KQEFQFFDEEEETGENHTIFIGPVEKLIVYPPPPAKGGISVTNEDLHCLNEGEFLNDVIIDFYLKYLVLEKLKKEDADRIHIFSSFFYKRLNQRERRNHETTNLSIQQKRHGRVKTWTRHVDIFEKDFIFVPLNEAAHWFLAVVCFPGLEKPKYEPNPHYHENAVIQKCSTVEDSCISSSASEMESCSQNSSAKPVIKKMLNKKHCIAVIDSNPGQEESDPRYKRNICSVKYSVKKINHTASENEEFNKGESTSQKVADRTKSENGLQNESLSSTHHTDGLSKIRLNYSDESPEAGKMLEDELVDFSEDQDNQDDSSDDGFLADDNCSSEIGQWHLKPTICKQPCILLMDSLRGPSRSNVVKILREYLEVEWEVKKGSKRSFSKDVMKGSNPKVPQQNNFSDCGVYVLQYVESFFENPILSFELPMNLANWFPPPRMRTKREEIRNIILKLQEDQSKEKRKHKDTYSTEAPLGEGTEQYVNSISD
# C8 TRAIL sens – viability loss with TRAIL in NB7+C8 cells, primary screen, TRAIL sensitizer project, cell-based, ATPlite luminescence; inhibition (viability loss, TRAIL sensitization), % at 10 µM; 1% of 360,000 active; AID 624354, 2012;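 active = compounds causing at least 50% loss of cell viability in the single-dose screen, relative to plate controls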
# SENP8 confirm – SENP8 protease inhibitors, retest, confirmation, biochemical, luminescence, single concentration | shares compounds with SENP7 inh | Recombinant SENP8, Z-RLRGG-aminoluciferin luminescence, 60 min | inhibition, % at 12.5 µM | 40% of 6,200 active;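 active = mean inhibition across replicates above about 50%, limit read from the data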
# SENP6 conf – SENP6 protease inhibitors, confirmation, biochemical, luminescence, single concentration; shares compounds with SENP7 inh; recombinant SENP6, Z-RLRGG-aminoluciferin luminescence; inhibition, % at 12.5 µM; 58% of 6,200 active; AID 488915, 2010
# SENP7 conf – SENP7 protease inhibitors, retest, confirmation, biochemical, luminescence, single concentration. shares compounds with SENP7 inh. recombinant SENP7, Z-RLRGG-aminoluciferin luminescence, 40 min. inhibition, % at 12.5 µM. 69% of 6,200 active
# Casp3 SENP sel – caspase-3 protease inhibitors, confirmation, selectivity assay for SENP inhibitor project, biochemical, single concentration; purified caspase-3, Z-DEVD-aminoluciferin luminescence, 60 min; AID 488918, 2010; shares compounds with SENP7 inh; inhibition, % at 12.5 µM; 60% of 6,200 active;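 active = mean inhibition above about 50%, limit read from the data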;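 note: plate controls were enzyme with DMSO for no effect and wells without caspase-3 for full effect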
# SENP luc ctr – luminescence interference (SENP counter-screen); shares compounds with SENP7 inh; Pre-incubated SENP8/Z-RLRGG-aminoluciferin, luciferase luminescence interference; inhibition, % at 12.5 µM; 39% of 6,200 active; AID 488919;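 active = mean inhibition above about 50% when retested at one dose, limit read from the data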;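 note: plate controls were DMSO wells with completed reaction for no effect and substrate without enzyme for full effect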
# * hit, by the source's call; i = inactive; nt = not tested or not shown; ! = not confirmed by another sample. The list is not random: actives were taken first. Their share in the collection is about 3%.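 Rule for the calls, unless noted: active = mean inhibition above about 50% in the one-dose retest (limit read from the data); inactive = the rest.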
SMILES,SENP8 block-1,SENP8 block-2,PPC-1+TRAIL kill,SENP7 inh,SENP6 inh,C8 TRAIL sens,SENP8 confirm,SENP6 conf,SENP7 conf,Casp3 SENP sel,SENP luc ctr
O=C(O)C1CCC(Cn2c(SCc3cc(=O)n4ccccc4n3)nc3ccsc3c2=O)CC1 (stereo not given),-253.2,2.1,nt,1.1,7.8,-4.7,nt,nt,nt,nt,nt
COc1ccc(C(=O)Nc2nc3ccccc3[nH]2)cc1,1.9,92.6*,nt,97.3*,96.7*,90.8*,7.5,95.1*,101.2*,96.1*,59.6*
CC(C)(C)c1ccc(CC(=O)N2CCC2(C)C(=O)NS(=O)(=O)c2ccc(Cl)s2)cc1 (stereo not given),6.1,nt,nt,nt,nt,-4.8,nt,nt,nt,nt,nt
Cn1ncc(Cl)c1C(=O)N1CCN(C(=O)c2ccco2)CC1,15.0,nt,2.3,nt,nt,-8.1,nt,nt,nt,nt,nt
CC(=O)N1N=C(c2ccc(C)cc2)OC1c1ccc(C(C)C)cc1 (stereo not given),4.6,-2.8,8.4,66.4*,65.7*,-19.6,7.2,11.3,31.7,26.7,21.2
O=C(c1ccc2c(c1)OCO2)c1ccc[nH]1,6.4,nt,nt,nt,nt,1.1,nt,nt,nt,nt,nt
CCOc1cc(C)c(Cl)cc1S(=O)(=O)N(CC)CC,15.0,62.7*,24.8,-5.1,2.8,-1.1,4.3,9.7,10.6,2.6,4.5
COc1cccc(NC(=O)COc2ccccc2C(N)=O)c1,13.5,37.5,49.6,39.3,64.7*,40.3,29.8,27.1,70.8*,74.8*,52.2*
COc1cccc(N=Nc2ccc3ccccc3c2O)c1,12.4,95.7*,nt,99.7*,88.7*,57.2*,7.6,30.9,19.7,92.2*,0.1
COc1cc2c(C#N)c(N3CCCC3)nc(N)c2c(N)n1,i,88.2*,12.6,72.9*!,94.8*,-7.8,44.5,62.4*,37.4,7.2,-1.9
CC1(C(=O)Nc2cccc(-n3cnnn3)c2)Cc2ccccc2C(=O)O1 (stereo not given),11.5,-6.9,nt,-6.1,-10.6,4.2,nt,nt,nt,nt,nt
Cc1nc(-c2ccc([N+](=O)[O-])cc2)sc1C(=O)O,-6.9,92.1*,-2.1,97.0*,90.8*,-7.3,11.0,6.9,101.3*,96.9*,93.2*
C/C(=N\OC(=O)NC(C)C)c1sc(-c2ccc(Cl)cc2)nc1C,-27.4,11.1,4.8,59.1*,35.2,7.7,53.0*,59.5*,84.2*,74.4*,51.0*
O=C(NC1(O)C(=O)c2ccccc2C1=O)c1c(Cl)cccc1Cl,97.3*,63.7*,18.5,60.3*,64.6*,-6.5,67.1*,85.9*,75.1*,9.0,5.8
N/C(=N\OC(=O)c1ccc(F)cc1)c1nonc1N,26.3,94.0*,-7.2,98.5*,95.6*,4.4,97.5*,98.1*,102.4*,97.9*,87.3*
N/C(=N\OC(=O)c1ccncc1)c1cccc([N+](=O)[O-])c1,8.6,-3.5,nt,-12.1,24.7,3.9,nt,nt,nt,nt,nt
CC(=O)c1c(O)cc(O)cc1O,33.4,nt,nt,nt,nt,18.1,nt,nt,nt,nt,nt
c1ccc2[nH]c(-c3ccc4c(c3)OCO4)nc2c1,-134.4,93.0*,nt,96.9*,95.8*,71.8*,95.7*,96.6*,101.7*,97.3*,96.4*
COc1ccc(/C=C/C(=O)NC2CCN(Cc3ccccc3)CC2)cc1OC,-89.5,2.5,nt,-0.6,-15.4,9.3,nt,nt,nt,nt,nt
Cc1ccccc1-c1nc2sc3c(c2c(=O)o1)CCC3,-54.3,83.3*,1.8,78.6*,87.7*,-4.3,9.1,8.5,53.3*,37.5,7.1
C[C@H](NC(=O)c1nc[nH]c1C(=O)N[C@@H](CCCCN)C(=O)OC(C)(C)C)C(=O)OCc1ccccc1,11.9,-1.1,nt,3.4,-7.1,-7.1,nt,nt,nt,nt,nt
C=CCn1c(O)c(N=NC(=S)Nc2ccccc2F)c2ccccc21,22.8,-6.4,5.9,-2.1,9.4,10.5,nt,nt,nt,nt,nt
NC(=O)Cn1nnc(-c2ccc(CN3CCCCC3)cc2)n1,3.1,-1.5,2.9,5.2,-18.3,-3.3,nt,nt,nt,nt,nt
Cc1ccc(-c2noc(-c3ccccc3F)n2)cc1,6.8,76.1*,6.7,96.6*,95.8*,25.5,73.4*,94.6*,101.3*,85.1*,68.4*
Cc1cc(C(=O)Nc2ccc3c(c2)OCCO3)ccc1[N+](=O)[O-],20.2,77.0*,nt,91.8*,84.3*,23.6,10.0,56.7*,94.4*,81.4*,11.8
SMILES,SENP8 block-1,SENP8 block-2,PPC-1+TRAIL kill,SENP7 inh,SENP6 inh,C8 TRAIL sens,SENP8 confirm,SENP6 conf,SENP7 conf,Casp3 SENP sel,SENP luc ctr
COc1ccc(Cl)cc1-c1nc(-c2ccc(NC(=O)c3ccncc3)cc2)no1,19.5,1.4,nt,-1.5,7.0,17.6,nt,nt,nt,nt,nt
Brc1ccc(-n2cnc(-c3ccccc3)c2)cc1,8.4,69.2*,nt,79.3*,71.1*,31.6,61.2*,62.0*,91.6*,58.9*,17.9
Cc1cc(C)cc(C(O)c2ncc(-c3ccccc3C)[nH]2)c1 (stereo not given),4.2,nt,nt,nt,nt,-7.5,nt,nt,nt,nt,nt
COc1ccc(/C=N/Nc2ccc(C(=O)O)cc2)cc1OC,-269.2,81.8*,14.1,85.8*,95.4*,2.0,89.0*,88.0*,99.1*,90.5*,83.0*
Cn1c(CSc2nc3ccccc3s2)nnc1SCC(=O)NCCN1CCOCC1,10.5,-3.1,12.0,75.6*,3.5,9.9,9.8,7.7,4.7,1.2,3.9
NC(=O)c1ccccc1N/C=C/C(=O)c1ccco1,-398.0,47.9,18.6,41.7,72.6*,12.3,71.8*,69.3*,86.9*,86.1*,71.6*
Cc1cc2nc(-c3ccc(SCC(=O)NC(C)C)nc3)[nH]c2cc1C,nt,1.4,30.3,10.6,7.8,nt,nt,nt,nt,nt,nt
Cc1cccc(OCC(=O)Nc2c3c(nn2C(C)(C)C)CS(=O)(=O)C3)c1,9.0,-4.7,nt,3.8,9.6,-2.6,nt,nt,nt,nt,nt
O=C(c1cccc([N+](=O)[O-])c1)N1CCN(c2n[nH]c(=O)[nH]c2=O)CC1,25.3,3.8,11.4,4.2,-16.4,-0.6,nt,nt,nt,nt,nt
O=S(=O)(NCCS(=O)(=O)N1CCN(c2ccc(F)cc2)CC1)c1ccc(F)cc1,14.9,nt,nt,nt,nt,-3.7,nt,nt,nt,nt,nt
